Data: PubChem BioAssay (NCI)
Compounds without any hit were thinned out: in the full panel of roughly 79,000, 15% have a hit. A number with no mark means an inactive call. Active and inactive are the calls of the source. Rule as the data show it: active = growth inhibition above about 70%; inactive = the rest.

Legend:
[1] = NCI Yeast Anticancer Drug Screen. Data for the rad50 strain (AID 155);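 also: 0% = growth of vehicle-only cultures of the same strain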; conditions: S. cerevisiae rad50 strain growth inhibition, hits give high values; at 50.0 µM unless noted
Outline: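 Cells are treated with compound, grown, and their growth is then scored against vehicle-only cultures of the same repair-deficient yeast strain.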

[2] = NCI Yeast Anticancer Drug Screen. Data for the mec2-1 strain (AID 157); conditions: S. cerevisiae mec2-1 strain, hits give high values; at 50.0 µM unless noted
Outline: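 Using mec2-1 yeast: add compound, measure growth, express inhibition versus vehicle-treated cultures.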

[3] = NCI Yeast Anticancer Drug Screen. Data for the sgs1 mgt1 strain (AID 161);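 also: 0% = growth of cultures given vehicle only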; conditions: S. cerevisiae sgs1 mgt1 strain, hits give high values; at 50.0 µM unless noted
Outline: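 Compounds are added to genetically altered yeast, and growth is compared with cultures given vehicle alone to give percent inhibition.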

[4] = NCI Yeast Anticancer Drug Screen. Data for the cln2 rad14 strain (AID 165);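 also: 0% = growth equal to vehicle treated cultures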; conditions: S. cerevisiae cln2 rad14 strain, hits give high values; at 50.0 µM unless noted
Outline: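 Yeast strain cln2 rad14, bearing defects in cell cycle control and DNA repair, serves as the test system; values reflect growth inhibition compared with vehicle.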

[5] = NCI Yeast Anticancer Drug Screen. Data for the bub3 strain (AID 167); conditions: S. cerevisiae bub3 mutant strain, hits give high values; at 50.0 µM unless noted
Outline: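 Part of a panel of yeast mutants defective in DNA damage repair or cell cycle regulation. Each strain is grown with compound, and inhibition is calculated relative to solvent-treated cultures.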

[6] = NCI Yeast Anticancer Drug Screen. Data for the mlh1 rad18 strain (AID 175); conditions: S. cerevisiae mlh1 rad18 strain growth inhibition, hits give high values; at 50.0 µM unless noted
Outline: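 Steps: expose repair-defective yeast to compound; measure growth; express inhibition against vehicle-treated controls.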

SMILES	growth inhibition [1]	growth inhibition [2]	growth inhibition [3]	growth inhibition [4]	growth inhibition [5]	growth inhibition [6]
CC(C)=CC(=O)CC1(C)CCC(c2ccoc2)O1 (stereo unspecified)	-18.8%	-32.9%	-11.6%	14%	6.35%	-16%
CCCc1[nH]n(-c2ccccc2)c(=O)c1N=Nc1cccc(C(F)(F)F)c1	-10.7%	-1.1%	-7.3%	-12.8%	-5%	-7.95%
O=C(Nc1cc(Cl)c(Cl)cc1Cl)C(=O)C(C(=O)c1ccc(Cl)c(Cl)c1)C1OC(=O)c2ccccc21 (stereo unspecified)	19.4%	8.55%	0.55%	27%	4.05%	22.6%
Cc1ccc(S(=O)(=O)NC(CCC(=O)N2CCOCC2)C(=O)O)cc1 (stereo unspecified)	-18.1%	-4%	7.15%	-57.9%	24.8%	8.6%
Cc1nc2c3c(ccc2[nH]c1=O)C(=O)c1ccccc1C3=O	19.4%	11.6%	17.7%	16.9%	13.9%	38.2%
O=C1CC2(C(=O)O)CC3CC2C(O1)C3I (stereo unspecified)	13.7%	10.6%	24.1%	13.1%	14.5%	21.2%
CC(=O)Nc1cc(C(=O)Nc2cc(C(=O)Nc3cc(C(=O)Nc4cc(C(=O)Nc5cc(C(=O)NCCC(=O)NCCCN(C)C)n(C)c5)n(C)c4)n(C)c3)n(C)c2)n(C)c1	9.7%	-41.5%	-18.6%	-4%	-31.9%	-37.8%
CCN(CC)CCOC(=O)c1ccc(NC(=O)OCCOCCOC(=O)Nc2ccc(C(=O)OCCN(CC)CC)cc2)cc1	-1.8%	-4.3%	9.25%	-1.1%	-3.1%	14.7%
COC(=O)C1(C)CCCC2(C)C1CCC1(O)C(O)C(C(C)C)=CCC21 (stereo unspecified)	4.3%	-2.35%	2.55%	-2.25%	-1.95%	20.2%
O=C1c2c(ccc3c2CCCC3)CC1Cc1ccc2c(c1)CCCC2 (stereo unspecified)	-22%	-15.2%	-18.8%	-25.1%	-17.4%	-37.7%
O=[N+]([O-])C(C(Cl)=C(Cl)Cl)=C(N1CCOCC1)N1CCOCC1	-25.2%	-21.1%	-19.1%	-9.6%	5.1%	1.85%
C/C=C/C#C/C=C1/C=CC(=O)O1	-5.95%	-1.35%	-7.2%	37.1%	34.2%	10.1%
Cc1nc(C(Cl)(Cl)Cl)[nH]c(=O)c1SCCO	12.8%	-15.7%	-9.05%	10.1%	-2.4%	-6.35%
Cc1c(=O)n(C)c2ccccc2[n+]1[O-]	7.9%	16.1%	11.7%	-8.65%	7.1%	7.65%
O=Nc1ccc2ccccc2c1N=Nc1ccccc1C(=O)O	20.5%	72.5% (active)	45.6%	14.3%	53%	35.8%
CC(C)(C)CC(=O)NC1CCCCC1	-6.55%	-5.8%	12.2%	-23.1%	3.4%	13.7%
ClCc1ccc(OCc2ccccc2)cc1	-2.85%	-1.45%	-11.2%	9.3%	-29.1%	-6.25%
CC(=C/c1ccccc1)/C=C1/NC(=S)NC1=O	-25.6%	-41.9%	-16.4%	-2.7%	-23.4%	-21.4%
CC(C)N(C(C)C)S(C)(=O)=O	-0.3%	-0.5%	-3.9%	-17.8%	10.3%	3.1%
Cc1ccc(S(=O)(=O)ONNc2nccc3ccccc23)cc1	16.9%	7.05%	1.55%	-16.8%	1.15%	19.4%
CCOc1cc2c(cc1C(C)c1ccc(O)cc1)OCO2 (stereo unspecified)	99.5% (active)	99.7% (active)	99.7% (active)	99.7% (active)	99.5% (active)	99.5% (active)

SMILES	growth inhibition [1]	growth inhibition [2]	growth inhibition [3]	growth inhibition [4]	growth inhibition [5]	growth inhibition [6]
N=C(N)C1CN(CC=O)C(=O)NC1=O (stereo unspecified)	-11.7%	11.1%	-2.65%	24.9%	-4.15%	11.8%
C=C(c1ccccc1)C1ON(C)CCc2cc(OC)c(OC)cc21 (stereo unspecified)	3.65%	15.4%	14.3%	5.85%	33.6%	5.45%
CC(C)OC(=S)SC1CCCCC1=O (stereo unspecified)	-0.45%	-8.1%	-4.35%	-66.2%	-6.2%	-8.25%
CCOC(=O)c1nc2ccccc2c(=O)[nH]1	-1.85%	-5%	1.5%	-32.9%	-8.6%	-2.5%
O=C(O)c1cc(C(=O)C(=O)c2cc(C(=O)O)c(O)c3ccccc23)c2ccccc2c1O	-31.7%	-25.4%	-7.15%	-0.4%	-17.9%	-19.4%
O=C(O)c1ccccc1C(=O)Nn1cnnc1	-7.55%	1.15%	-25.9%	17.2%	-8.1%	-0.1%
CC(=O)N(C(C)=O)N1C(=O)CSC1=S	-11.1%	-35%	-21.8%	-3.4%	17.4%	-7.2%
O=C(NC(=O)c1ccccc1)Oc1cccc2ccccc12	18.3%	-0.1%	20.1%	7.85%	10.7%	22.8%
CSc1ccc(Cl)cc1	6%	-4.55%	1.7%	16.9%	-1.2%	16.1%
O=C(O)c1ccc(Nc2c3ccccc3nc3ccccc23)cc1	49%	11.6%	37.3%	17.2%	26.8%	24.6%
COc1ccccc1C(=O)N/N=C/c1cccc([N+](=O)[O-])c1	-2.15%	3.1%	13.7%	-11.7%	29.1%	4.75%
COC(=O)NCC1OCC2OC(C)(C)OC12 (stereo unspecified)	14.8%	3.25%	-10.9%	-62.5%	14.8%	9.35%
CC(C)=CC1C(C(=O)Oc2ccccc2C(C)C)C1(C)C (stereo unspecified)	-3.8%	-11.2%	2.6%	-22.6%	-27%	4.6%
CC(=O)OC1CC(n2cc(F)c(=O)[nH]c2=O)OC1CO (stereo unspecified)	7.95%	12.2%	-10.4%	-17%	-0.45%	2.5%
Cc1ccc(N(C)S(=O)(=O)c2ccccc2[N+](=O)[O-])cc1	19.1%	-17.6%	28.3%	12.1%	14.1%	19.6%
COc1ccc(-n2cnc3c2NC(C)(C)N=C3C(N)=O)c(OC)c1	-17.8%	-30.1%	-36.1%	24.9%	-10.2%	-23.2%
O=C(Nc1ccc(Cl)cc1[N+](=O)[O-])Oc1ccc(C2CCCCC2)cc1	98.2% (active)	94.3% (active)	98% (active)	87% (active)	98% (active)	97.5% (active)
CCN(CC)Cc1c(/C=C\c2cc(OC)c(OC)c(OC)c2)ccc(OC)c1O	-7.05%	4.4%	14.1%	9.55%	15.3%	-64%
Cc1ccc(C)c(Nc2c(C)ccc(C)c2C(=O)O)c1	-5.3%	-1.05%	12.4%	14%	-10.1%	-12.6%
CC(C)CCOB(OCCC(C)C)OCCC(C)C	-25.9%	-40.1%	-6.6%	2.45%	-26.6%	-23.2%
